Measurements from PubChem BioAssay.
Several values for one entry are separate records, joined by “and”; a condition that tells them apart may be missing. Identical values can stand only once. Activity calls are given as the source filed them. Unless noted, the rule behind the calls is not given here.

Tests used:
[1] = hESC survival regulators, cell-based (AID 493140); settings: human embryonic stem cell survival screen; stronger effect = higher value;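 note: cells exposed to compounds for four days before counting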
[2] = sensitizers of A549 cells to miR-34 induction, primary screen, imaging, A549 dox-inducible miR-34, nuclei and caspase counts (AID 1347080;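 active = compounds whose cell count with miR-34 switched on is under 0.7 times the count with it off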); settings: A549 miR-34 inducible, Hoechst nuclei count, 48 h
[3] = inhibitors of Cryptococcus chitosan production, flow cytometry, Cibacron Brilliant Red staining (AID 1347148); settings: Cryptococcus neoformans chitosan, stronger effect = lower value; at 10 µM unless noted;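 note: compound exposure lasted three days at 37 degrees C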
[4] = circadian clock period modulators, cell-based, LOPAC library, luminescence reporter (AID 2774); settings: circadian reporter cells, at 7 µM, actives lie on both sides;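 note: values are relative to mean of DMSO wells on each plate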
[5] = system: Hepatitis C virus NS3 helicase; assay: HCV NS3 helicase inhibitors, primary screen, biochemical, fluorescence polarization, LOPAC1280 library (AID 687035; in the data active = inhibition above about 37%); settings: Purified HCV NS3 helicase, Cy5-dT15 ssDNA binding fluorescence polarization; stronger effect = higher value; concentration not given here
[6] = Cy5 fluorescence quenching or enhancement artefacts, artefact control for HCV NS3 helicase inhibitor project, biochemical, LOPAC1280 (AID 687037); settings: Cy5-DNA-NS3h complex fluorescence interference counterscreen
[7] = phospholipid biosynthesis inhibitors in animal cells, primary screen, cell-based, LOPAC library, screen 4 (AID 1347384); settings: phospholipid biosynthesis inhibition screen, at 10 µM
[8] = viability rescue of complex I mutant cybrids, primary screen, cell-based, galactose medium, ATP luminescence (AID 1645843;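 active = z-score of at least 1.8 in each of two replicates, scored against plate mean and spread of sample wells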;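 note: positive z means more ATP and so rescue of galactose-driven cybrid death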); settings: complex I mutant cybrid cells, 72 h, stronger effect = higher value
[9] = survival rescue of mitochondrial mutant cells in low glucose, primary screen, MELAS cybrids, Rieske KO mouse fibroblasts, CellTiter-Glo (AID 1508586;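 active = mean z-score across replicates of 1.96 or higher in either the MELAS or the Rieske mutant cell line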;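 note: z relative to plate mean and SD of compound and empty wells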)
[10] = measured here: relative caspase fold change +Dox/-Dox
[11] = measured here: total cells with miR-34 induction, stronger effect = lower value
[12] = measured here: total cells without miR-34 induction

Compound | survival [1] | fold change ([2]; stronger effect = lower value) | fold change [2, 10] | cell count [2, 11] | cell count [2, 12] | fold fluorescence [3] | period change [4] | inhibition [5] | fluorescence ratio (interference) [6] | outcome [7] | z-score [8] | fold change ([2]; stronger effect = lower value, cell number ratio, induced over uninduced) | z-score ([9]; MELAS cybrid survival, CellTiter-Glo 48 h, stronger effect = higher value) | z-score ([9]; Rieske KO mouse fibroblast survival, CellTiter-Glo 72 h)
CCCCC/C=C\C/C=C\C/C=C\CCCCCCC(=O)NCCO | 87.2 (inactive) | 0.972 (inactive) and 1.13 (inactive) | 1.55 and 0.675 | 5830 and 6550 | 5990 and 5800 | 5.22 (inactive) |  |  |  |  |  |  |  | 
CCCCC/C=C\C=C\[C@H](CCCCCCCC(=O)O)OO | 87.6 (inactive) | 0.93 (inactive) | 1.23 | 5880 | 6320 | 5.11 [at 1 µM] (inactive) |  |  |  |  |  |  |  | 
c1ccc2cc(CC3=NCCN3)ccc2c1 |  | 1.06 (inactive) | 1.69 | 11100 | 10500 |  | 0.04 h (inactive) | -3% (inactive) | 1 (inactive) | inactive | 0.28 (inactive) |  |  | 
Oc1ccc2c3c1O[C@H]1c4[nH]c5ccccc5c4C[C@@]4(O)C(C2)N(CC2CC2)CCC314 (some centres undefined) |  | 1.01 (inactive) | 1.69 | 8190 | 8080 |  | 0.005 h (inactive) | -4% (inactive) | 1 (inactive) | inactive | -0.835 (inactive) |  |  | 
C[C@]12Cc3cn4c(nc3C=C1CCC1C2CC[C@@]2(C)[C@H]1CC[C@@]2(O)C#N)nc1ccccc14 (some centres undefined) |  | 1.02 (inactive) | 0.934 | 1380 | 1350 |  | 0.285 h (inactive) | 0% (inactive) | 1 (inactive) | inactive | -0.25 (inactive) |  |  | 
CC(N)c1cccc(Cl)c1Cl (centres undefined) |  | 1.05 (inactive) | 0.961 | 10200 | 9670 |  | 0.03 h (inactive) | -2% (inactive) | 1 (inactive) | inactive | 0.12 (inactive) |  |  | 
O=C(NC1CN2CCC1CC2)c1cc2ccoc2cn1 (centres undefined) |  | 0.991 (inactive) | 1.41 | 10200 | 10300 |  |  |  |  | inactive | 0.38 (inactive) |  |  | 
CCCCC/C=C\C[C@@H](/C=C/C=C\C/C=C\CCCC(=O)O)OO | 111 (inactive) | 0.888 (inactive) | 1.25 | 5520 | 6220 | 6.04 [at 1 µM] (inactive) |  |  |  |  |  |  |  | 
C=CCN1C[C@@H](C)N([C@H](c2ccc(C(=O)N(CC)CC)cc2)c2cccc(OC)c2)C[C@@H]1C |  | 1.1 (inactive) | 1.18 | 8780 | 7950 |  | 0 h (inactive) | -3% (inactive) | 1 (inactive) | inactive | -0.39 (inactive) |  |  | 
C[C@H](N)Cc1cccc(C(F)(F)F)c1 |  | 0.951 (inactive) | 1.01 | 10400 | 11000 |  |  | -3% (inactive) | 1 (inactive) | inactive | 0.04 (inactive) |  |  | 
C=CCN1CCC23c4c5ccc(O)c4O[C@H]2C(=O)CC[C@@]3(O)C1C5 (some centres undefined) |  | 1.07 (inactive) | 1.06 | 11300 | 10600 |  | -0.035 h (inactive) | -4% (inactive) | 1 (inactive) | inactive | 0.37 (inactive) |  |  | 
N=C(N)c1ccc(CS(=O)(=O)F)cc1 |  | 1.04 (inactive) | 1.07 | 11100 | 10700 |  |  | -2% (inactive) | 1 (inactive) | inactive | 0.445 (inactive) |  |  | 
CCCCC/C=C\C/C=C\CCCCCCCC(=O)NCCO | 162 (inactive) | 1.09 (inactive) and 1.06 (inactive) | 1.07 and 1.16 | 5710 and 5830 | 5220 and 5490 | 4.78 (inactive) |  |  |  |  |  |  |  | 
CN1CCC[C@@H]1Cc1c[nH]c2ccc(Nc3ncccc3[N+](=O)[O-])cc12 |  | 1.01 (inactive) | 1.84 | 7590 | 7510 |  |  |  |  | inactive | -0.89 (inactive) |  |  | 
CCCCC[C@@H](/C=C/C=C\CCCCCCCC(=O)O)OO | 94.8 (inactive) | 0.981 (inactive) | 1.1 | 5710 | 5820 | 6.27 [at 1 µM] (inactive) |  |  |  |  |  |  |  | 
CO/C1=C\C(C)=C\[C@@H](C)[C@@H](O)[C@@H](C)C/C(C)=C/C=C/[C@H](OC)[C@@H]([C@@H](C)[C@@H](O)[C@H](C)[C@@]2(O)C[C@@H](O)[C@H](C)[C@@H](C(C)C)O2)OC1=O |  |  | 1.29 | 2990 | 2860 | 11.4 [at 8 µM] (inactive) |  |  |  |  |  | 1.05 (inactive) |  | 
CCCCCCCCCCCCCCCCOC[C@@H](COP(=O)([O-])OCC[N+](C)(C)C)OC(C)=O | 78.6 (inactive) | 0.883 (inactive) | 0.996 | 4960 | 5620 | 4.51 (inactive) and 4.92 (inactive) |  |  |  |  |  |  |  | 
NC1CC1c1ccccc1 (centres undefined) |  | 0.977 (inactive) and 0.888 (inactive) | 1.3 and 1.48 | 10200 and 8220 | 10400 and 9270 |  | 0.03 h (inactive) | -1% (inactive) | 1 (inactive) | inactive | 0.355 (inactive) |  | -0.158 (inactive) | -0.299
